We go through five molecules from PubChem BioAssay.

The nature of experiment [1]: small molecules captured by biotinylated probe aFSTL3 – biochemical, small-molecule microarray, fluorescence 635/667, stem cell growth factor project, primary screen (AID 1064).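 Further: measures binding of the biotinylated anti-FSTL3 antibody to printed compounds.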 Particulars: higher = more signal.
Experiment [2] in a line: binders from COS7 lysate, DM2A8 probe, primary screen, torsin A project, cell lysate, small-molecule microarray, fluorescence 635/667 (AID 1065). To be noted: higher = more signal, COS7 lysate expressing mutant human TOR1A.
Experiment [3] can be described thus: small molecules captured by biotinylated probe aFGF2 – biochemical, small-molecule microarray, fluorescence 635/667, stem cell growth factor project, primary screen (AID 1067).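 Further: measures binding of biotinylated aFGF2 protein to printed compounds on slides; z-score merges feature fluorescence and signal-to-noise across triplicate slides.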 Particulars: higher = more signal.
Experiment [4] is described as follows: small molecules captured by biotinylated probe aFGF10 – biochemical, small-molecule microarray, fluorescence 635/667, stem cell growth factor project, primary screen (AID 1071).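 Further: score merges 667 nm spot intensity and signal to noise from triplicate slides.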 Particulars: higher = more signal.
In experiment [5] the target is Neurogenic locus notch homolog protein 2 (Homo sapiens) (UniProt Q04721). Briefly: small molecules binding Notch2 protein – biochemical, small-molecule microarray, 635 nm fluorescence, stem cell growth factors, primary screen (AID 1073). Particulars: higher = more signal.
The target of experiment [6] is Pro-neuregulin-1, membrane-bound isoform (Homo sapiens) (UniProt Q02297). Kind of experiment: small molecules binding neuregulin-1 protein – biochemical, small-molecule microarray, fluorescence 635/667, psychiatric disease protein project, primary screen (AID 1075).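 Further: score combines 667 nm spot fluorescence with signal to noise.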 Particulars: NRG1 binding, 635 nm fluorescence, higher = more signal.
The subject of experiment [7] is Neuregulin-1 EGF-like domain. Kind of experiment: small molecules binding NRG1 EGF domain – biochemical, small-molecule microarray, 635 nm fluorescence, primary screen (AID 1081).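 Further: binding of the protein to compounds printed on small-molecule microarray slides.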 To be noted: higher = more signal.
A short description of experiment [8]: FRG1 expression reporter modulators in myotubes – cell-based, C2C12 myotubes, firefly/Renilla luciferase, luminescence, FRG1 inhibition for FSHD, primary screen (AID 1084). Particulars: FRG1 promoter luciferase, higher = more signal, called active from +8 up or from −8 down.
The nature of experiment [9]: small molecules captured by biotinylated probe aFST – biochemical, small-molecule microarray, fluorescence 635/667, stem cell growth factor project, primary screen (AID 1086).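 Further: score merges 667 nm fluorescence with signal-to-noise of each printed compound spot.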 To be noted: higher = more signal.
Experiment [10] in a line: binders of probe aHhip on microarray, primary screen, stem cell growth factor project, biochemical, small-molecule microarray, fluorescence 635/667 (AID 1087).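 Further: score merges spot fluorescence at 667nm with spot signal to noise ratio.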 Particulars: higher = more signal.
Experiment [11] relates to PRMT1 (protein arginine N-methyltransferase 1). Briefly: small molecules binding arginine methyltransferase PRMT1 – biochemical, small-molecule microarray, 635 nm fluorescence, primary screen (AID 1088).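 Further: binding of Prmt1 protein to compounds spotted on small-molecule microarray slides.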 Particulars: higher = more signal.
The nature of experiment [12]: growth effects on S. cerevisiae YJM789 – YJM789 clinical isolate, OD600, 24 h, basal, primary screen (AID 1089).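 Further: growth of clinical yeast isolate S. cerevisiae YJM 789 seeded 1000 cells per well; test concentration not given here.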 To be noted: higher = more signal, called active from +8 up or from −8 down.
A short description of experiment [13]: S. pombe growth modifiers, basal conditions – strain 972, OD600, 24 h, no modulator, primary screen (AID 1090).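 Further: basal condition with compound alone and no growth modifier present; test concentration not given here.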 Particulars: S. pombe 972 growth, higher = more signal, called active from +8 up or from −8 down.
The nature of experiment [14]: budding yeast growth modifiers under rapamycin – strain BY4716, OD600, 96 h, primary screen (AID 1091). Further: test concentration not given here. Particulars: S. cerevisiae BY4716 + rapamycin, higher = more signal, called active from +8 up or from −8 down.
Experiment [15] concerns the target Torsin-1A-interacting protein 2 (Homo sapiens) (UniProt Q8NFQ8). Briefly: small molecules binding lysate-expressed LULL1 – cell lysate, human LULL1 lysate, 635/667 nm fluorescence, primary screen (AID 1092).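 Further: probe is lysate of COS7 cells overexpressing human LULL1; score merges per-feature 667 nm fluorescence with signal-to-noise.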 To be noted: small-molecule microarray, hLULL1 lysate binding, 635 nm fluorescence; higher = more signal.
Experiment [16] is described as follows: optical density change of DRC41 E. coli – strain DRC41, OD650, 24 h, E. coli filamentation project, primary screen (AID 1093).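 Further: MC1000 strain lacking acrAB efflux and sulA so SOS filamentation is blocked; test concentration not given here.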 Particulars: E. coli DRC41 growth, higher = more signal, called active from +8 up or from −8 down.
A short description of experiment [17]: probe aLefty2 binding to arrayed compounds – biochemical, biotinylated probe, 635/667 nm fluorescence, primary screen (AID 1094).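 Further: score merges spot fluorescence near 667 nm with spot signal-to-noise ratio.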 Particulars: small-molecule microarray, higher = more signal.
In experiment [18] the test system is Noggin (protein binding on small-molecule microarray). Kind of experiment: small molecules binding Noggin protein – biochemical, 635/667 nm fluorescence, primary screen (AID 1095).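 Further: score merges 667 nm feature fluorescence with signal to noise over triplicate slides.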 To be noted: 635 nm fluorescence, higher = more signal.
Experiment [19] has as its target Neurogenic locus notch homolog protein 3 (Homo sapiens) (UniProt Q9UM47). Kind of experiment: small molecules binding NOTCH3 protein – biochemical, 635/667 nm fluorescence, primary screen (AID 1096). Particulars: small-molecule microarray, 635 nm fluorescence, higher = more signal.
Experiment [20] is described as follows: probe aEGFR binding to arrayed compounds – biochemical, biotinylated probe, 635/667 nm fluorescence, primary screen (AID 1097).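 Further: probe is a biotinylated anti-EGFR antibody binding compounds printed on slides; score combines fluorescence near 667 nm and signal to noise of each spot.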 Particulars: small-molecule microarray, higher = more signal.

Activity calls are given as the source filed them.

Sequence of Torsin-1A-interacting protein 2 (Homo sapiens) (Q8NFQ8 whole entry, looked up): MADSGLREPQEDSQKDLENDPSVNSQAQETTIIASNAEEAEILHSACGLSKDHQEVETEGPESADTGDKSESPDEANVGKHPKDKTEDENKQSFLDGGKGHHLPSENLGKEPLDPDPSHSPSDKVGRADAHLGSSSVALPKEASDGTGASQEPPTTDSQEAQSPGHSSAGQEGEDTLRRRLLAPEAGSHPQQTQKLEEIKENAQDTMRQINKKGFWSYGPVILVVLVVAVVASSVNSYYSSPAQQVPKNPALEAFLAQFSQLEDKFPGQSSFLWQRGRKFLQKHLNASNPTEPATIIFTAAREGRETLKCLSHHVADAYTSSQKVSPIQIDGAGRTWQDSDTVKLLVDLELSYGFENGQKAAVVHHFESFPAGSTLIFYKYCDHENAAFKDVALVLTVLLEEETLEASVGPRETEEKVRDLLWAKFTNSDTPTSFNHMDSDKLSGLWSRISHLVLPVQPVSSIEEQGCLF
Sequence of Pro-neuregulin-1, membrane-bound isoform (Homo sapiens) (Q02297 whole entry, looked up, the tested form may be a part, canonical isoform): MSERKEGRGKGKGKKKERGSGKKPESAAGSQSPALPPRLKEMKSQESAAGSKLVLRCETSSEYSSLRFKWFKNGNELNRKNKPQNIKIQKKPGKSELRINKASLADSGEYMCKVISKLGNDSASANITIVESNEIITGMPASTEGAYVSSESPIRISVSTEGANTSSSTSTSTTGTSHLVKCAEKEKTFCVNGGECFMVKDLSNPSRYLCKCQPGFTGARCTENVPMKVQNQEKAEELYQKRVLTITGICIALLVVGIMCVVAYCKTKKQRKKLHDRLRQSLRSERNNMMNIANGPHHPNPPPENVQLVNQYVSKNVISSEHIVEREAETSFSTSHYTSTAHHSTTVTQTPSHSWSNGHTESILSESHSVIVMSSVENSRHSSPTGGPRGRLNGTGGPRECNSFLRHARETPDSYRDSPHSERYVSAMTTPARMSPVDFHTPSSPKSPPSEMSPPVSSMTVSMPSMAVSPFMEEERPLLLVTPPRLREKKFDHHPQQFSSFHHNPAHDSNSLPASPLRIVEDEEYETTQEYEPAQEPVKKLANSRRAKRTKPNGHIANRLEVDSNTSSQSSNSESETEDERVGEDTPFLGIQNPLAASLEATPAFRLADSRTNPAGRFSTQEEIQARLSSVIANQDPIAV
Sequence of Neurogenic locus notch homolog protein 2 (Homo sapiens) (Q04721 whole entry, looked up, canonical isoform): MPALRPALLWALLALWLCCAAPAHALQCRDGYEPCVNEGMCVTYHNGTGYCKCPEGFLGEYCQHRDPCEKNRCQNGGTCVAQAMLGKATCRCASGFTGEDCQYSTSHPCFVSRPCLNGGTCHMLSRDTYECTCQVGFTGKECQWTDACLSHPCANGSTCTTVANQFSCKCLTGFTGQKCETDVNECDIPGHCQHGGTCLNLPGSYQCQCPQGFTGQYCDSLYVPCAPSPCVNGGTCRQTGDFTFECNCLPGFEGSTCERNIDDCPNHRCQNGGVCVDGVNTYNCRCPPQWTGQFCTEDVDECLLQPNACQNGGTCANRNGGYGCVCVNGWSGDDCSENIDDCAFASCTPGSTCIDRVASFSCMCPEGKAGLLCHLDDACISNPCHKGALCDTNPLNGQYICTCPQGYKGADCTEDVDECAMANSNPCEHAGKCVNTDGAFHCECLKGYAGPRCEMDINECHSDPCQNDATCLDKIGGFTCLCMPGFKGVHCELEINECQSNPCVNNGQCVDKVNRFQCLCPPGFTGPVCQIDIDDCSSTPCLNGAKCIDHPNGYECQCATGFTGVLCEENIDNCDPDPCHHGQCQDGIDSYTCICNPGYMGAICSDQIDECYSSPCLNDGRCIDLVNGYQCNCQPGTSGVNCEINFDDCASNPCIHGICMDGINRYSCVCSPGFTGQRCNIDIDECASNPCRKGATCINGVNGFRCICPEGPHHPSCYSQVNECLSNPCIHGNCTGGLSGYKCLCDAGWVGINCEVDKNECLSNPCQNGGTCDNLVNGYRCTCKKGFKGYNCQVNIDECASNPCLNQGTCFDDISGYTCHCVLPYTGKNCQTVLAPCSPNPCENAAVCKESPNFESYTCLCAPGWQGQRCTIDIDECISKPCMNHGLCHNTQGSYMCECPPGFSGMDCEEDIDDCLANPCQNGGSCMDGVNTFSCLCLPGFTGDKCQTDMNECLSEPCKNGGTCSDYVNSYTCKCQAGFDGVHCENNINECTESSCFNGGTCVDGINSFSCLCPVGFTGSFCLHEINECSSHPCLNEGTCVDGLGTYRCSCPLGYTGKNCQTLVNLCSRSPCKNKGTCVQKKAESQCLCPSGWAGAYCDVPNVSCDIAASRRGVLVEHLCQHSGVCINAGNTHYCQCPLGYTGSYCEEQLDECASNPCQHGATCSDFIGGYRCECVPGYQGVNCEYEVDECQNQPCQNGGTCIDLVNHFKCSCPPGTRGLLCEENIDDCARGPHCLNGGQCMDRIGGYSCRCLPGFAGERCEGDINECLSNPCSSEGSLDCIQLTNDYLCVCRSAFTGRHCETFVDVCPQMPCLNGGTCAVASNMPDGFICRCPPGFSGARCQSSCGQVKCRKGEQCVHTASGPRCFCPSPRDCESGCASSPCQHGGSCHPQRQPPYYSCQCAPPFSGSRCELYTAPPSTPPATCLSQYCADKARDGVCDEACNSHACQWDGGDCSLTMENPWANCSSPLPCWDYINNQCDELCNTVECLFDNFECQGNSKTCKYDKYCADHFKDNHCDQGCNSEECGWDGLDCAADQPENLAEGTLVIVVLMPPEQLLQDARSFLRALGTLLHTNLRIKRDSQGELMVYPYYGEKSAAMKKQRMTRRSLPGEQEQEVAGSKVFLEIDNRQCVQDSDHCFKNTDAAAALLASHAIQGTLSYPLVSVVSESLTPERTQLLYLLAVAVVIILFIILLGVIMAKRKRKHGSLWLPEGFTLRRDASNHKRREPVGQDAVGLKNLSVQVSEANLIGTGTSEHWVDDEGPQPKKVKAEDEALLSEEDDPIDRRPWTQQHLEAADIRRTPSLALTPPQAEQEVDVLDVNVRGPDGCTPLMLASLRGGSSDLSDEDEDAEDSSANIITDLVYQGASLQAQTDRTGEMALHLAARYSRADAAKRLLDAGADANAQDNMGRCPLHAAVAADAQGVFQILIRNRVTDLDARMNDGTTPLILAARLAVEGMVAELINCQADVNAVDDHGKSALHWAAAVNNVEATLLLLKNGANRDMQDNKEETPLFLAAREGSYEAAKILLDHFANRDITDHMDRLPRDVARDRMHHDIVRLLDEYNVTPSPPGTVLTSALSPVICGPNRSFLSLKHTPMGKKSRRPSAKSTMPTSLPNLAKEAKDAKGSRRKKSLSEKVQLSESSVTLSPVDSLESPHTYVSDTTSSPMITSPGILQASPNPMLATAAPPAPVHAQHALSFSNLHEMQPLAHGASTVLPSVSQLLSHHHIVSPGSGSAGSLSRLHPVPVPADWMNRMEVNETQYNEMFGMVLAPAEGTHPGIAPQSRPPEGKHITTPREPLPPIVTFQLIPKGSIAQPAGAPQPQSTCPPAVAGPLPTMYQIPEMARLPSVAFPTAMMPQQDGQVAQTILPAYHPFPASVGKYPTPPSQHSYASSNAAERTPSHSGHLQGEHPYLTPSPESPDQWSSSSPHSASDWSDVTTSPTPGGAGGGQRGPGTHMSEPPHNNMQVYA

For the molecule `Cc1ccc(S[C@]2(C(=O)NCCN3CCOCC3)CC(=O)N(C3CCCCC3)[C@@H]2c2ccc(CO)cc2I)cc1`, the composite z-score was -1.01 in [1]; 0.866 in experiment [2]; -0.0687 in experiment [3]; 0.841 in experiment [4]; 0.955 in [5]; 1.61 in experiment [6]. Also, the composite z-score in experiment [7] is 1.22; in experiment [9] it was 0.259; in experiment [10], -0.279; in experiment [11] it was 1.53; in experiment [15], 3.23; in experiment [17], -0.0512. Besides, the composite z-score in experiment [18] is 0.824; in [19], 1.07; in experiment [20] it was -0.313. The z-score in [8] is -2.05 (inactive); in experiment [12], -0.376 (inactive); in experiment [13], 0.174 (inactive); in [14] it was 1.28 (inactive); in experiment [16], -0.385 (inactive).
Take `CCC[C@@H]1[C@@H](Sc2ccccc2)[C@@H](C(=O)O)[C@H](c2ccc(C)cc2)N1S(=O)(=O)c1ccc(C)cc1`: the composite z-score in [1] was -0.259; in [2], 0.175; in [3] it was 0.0213; in experiment [4] it was 0.894; in [5], 1.67; in experiment [6], 1.15. The composite z-score was 1.34 in [7]; 1.11 in experiment [9]; -0.0618 in [10]; 1.56 in [11]; 3.45 in [15]; 0.114 in [17]. Also, the composite z-score in experiment [18] is 1.05; in experiment [19] it was 1.04; in experiment [20] it was 0.129. In addition, the z-score is -4.1 (inactive) in [8]; -0.994 (inactive) in [12]; 0.674 (inactive) in experiment [13]; -0.698 (inactive) in [14]; -0.131 (inactive) in experiment [16].
`COc1ccc(CCNC(=O)[C@@H]2c3ccccc3C(=O)N(CC34CC5CC(CC(C5)C3)C4)[C@H]2c2ccc(CO)cc2)cc1`: the composite z-score is -0.227 in experiment [1]; 0.0668 in experiment [2]; 0.257 in experiment [3]; 0.239 in [4]; 0.703 in experiment [5]; 1.09 in experiment [6]. The composite z-score was 1.24 in experiment [7]; -0.0095 in [9]; 0.0972 in [10]; 1.12 in experiment [11]; 2.45 in [15]; -0.297 in [17]. Also, the values for the composite z-score in experiment [18], in experiment [19] and in experiment [20] were 1.92, 1.06 and -0.0828, respectively. For the same molecule, the z-score is -1.89 (inactive) in experiment [8]; -0.543 (inactive) in experiment [12]; -0.817 (inactive) in experiment [13]; -0.13 (inactive) in experiment [14]; 0.573 (inactive) in [16].
Turning to `CCCCN1CC=CC23O[C@@H]4C=CCOC(=O)[C@@H]4[C@H]2C(=O)N(C(CO)C(C)C)[C@@H]3C1=O` (stereo not given in full), the composite z-score is 0.0186 in experiment [1]; -0.438 in experiment [2]; -0.124 in experiment [3]; -0.275 in experiment [4]; -0.758 in [5]; -0.397 in experiment [6]. Further, the composite z-score is -0.0125 in experiment [7]; -0.288 in experiment [9]; -0.13 in experiment [10]; -0.453 in experiment [11]; -1.06 in [15]; -0.118 in experiment [17]. Moreover, the results for the composite z-score in experiment [18], in experiment [19] and in [20] were -0.319, -0.743 and -0.217, respectively. The z-score in experiment [8] is 0.353 (inactive); in experiment [12], -0.161 (inactive); in [13], -0.325 (inactive); in experiment [14], 0.752 (inactive); in experiment [16], -0.505 (inactive).
As for `COC(=O)[C@@]1(Cc2ccccc2CN=[N+]=[N-])COC(c2ccc(OCCCO)cc2)=N1`, the composite z-score in experiment [1] was 1.28; in [2], -1.34; in experiment [3], -0.245; in [4], -0.565; in experiment [5], -1.79; in experiment [6], 0.305. The composite z-score in experiment [7] was 0.62; in experiment [9], -0.575; in experiment [10] it was -0.137; in [11] it was 1.26; in experiment [15], 3.04; in experiment [17], 0.175. Besides, the composite z-score in [18] was -1.69; in experiment [19], -1.25; in experiment [20], -0.442. Also, the z-score was -0.988 (inactive) in experiment [8]; -1.38 (inactive) in experiment [12]; -6.67 (inactive) in experiment [13]; -1.9 (inactive) in experiment [14]; 0.441 (inactive) in experiment [16].
